For the assay, the target named is T1, FLI1 (Homo sapiens, UniProt Q01543 1-452).
T1 sequence: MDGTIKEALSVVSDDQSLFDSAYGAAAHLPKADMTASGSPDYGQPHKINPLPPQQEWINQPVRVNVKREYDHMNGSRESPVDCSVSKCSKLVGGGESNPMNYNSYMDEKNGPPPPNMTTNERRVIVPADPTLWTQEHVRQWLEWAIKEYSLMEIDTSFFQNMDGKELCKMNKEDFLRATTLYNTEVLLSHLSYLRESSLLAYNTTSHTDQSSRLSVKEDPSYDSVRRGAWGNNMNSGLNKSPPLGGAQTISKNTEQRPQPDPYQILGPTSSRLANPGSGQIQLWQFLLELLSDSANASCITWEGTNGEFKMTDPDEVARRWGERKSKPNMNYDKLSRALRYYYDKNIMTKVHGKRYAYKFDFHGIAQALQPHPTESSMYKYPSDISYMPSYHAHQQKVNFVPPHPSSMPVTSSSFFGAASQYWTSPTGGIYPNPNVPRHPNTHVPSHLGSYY
Description: DAPPL (digital affinity profiling via proximity ligation, sequencing); 10 mM Tris-HCl pH 7.5, 50 mM NaCl, 1 mM DTT, 4% glycerol, room temperature, 30 min; GST-TFs on glutathione beads, 16-mer random dsDNA library, 0.1% formaldehyde crosslink after washing; high values mean tight binding. Particulars: protein: recombinant; tags: N-terminal GST; dsDNA, one strand shown. In a few lines: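 Binding signal is defined as a hexamer's read frequency for one factor over its frequency for the tag-only sample. To obtain reads, GST-fused human transcription factors were expressed in yeast, captured on glutathione beads, barcoded with DNA and pooled with that sample. Pools met 200 nmole of a 16-mer random double-stranded DNA library in Tris/NaCl/DTT/glycerol buffer for 30 min at room temperature before washing, 0.1% formaldehyde crosslinking, proximity ligation (BsaI/T4 ligase, 1 h, 37 °C), PCR and Illumina NextSeq500 sequencing.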
Regarding TGCTCT, the binding signal was 1.34 fold enrichment (6-mer frequency, TF over GST control).
Consider AACAAA, for which the binding signal is 1.18 fold enrichment (6-mer frequency, TF over GST control).
Consider CTTATT, for which the binding signal is 1.61 fold enrichment (6-mer frequency, TF over GST control).
As for TCGTTT, the figure is 1.13 fold enrichment (6-mer frequency, TF over GST control); as for TTTTGG, 1.35 fold enrichment (6-mer frequency, TF over GST control); as for TAAAGT, 1.22 fold enrichment (6-mer frequency, TF over GST control).
As for GCCCTA, the figure is 1.29 fold enrichment (6-mer frequency, TF over GST control); as for TTAGCA, 1.21 fold enrichment (6-mer frequency, TF over GST control).
As for GCCTTC, the figure is 1.41 fold enrichment (6-mer frequency, TF over GST control).
As to ATAGAT, the binding signal is 1.16 fold enrichment (6-mer frequency, TF over GST control).
To TTTAGC belongs 1.04 fold enrichment (6-mer frequency, TF over GST control).
As for GCTAAT, the figure is 1.14 fold enrichment (6-mer frequency, TF over GST control).
As for TATATA, the binding signal was 1.23 fold enrichment (6-mer frequency, TF over GST control).
To AATTAG belongs 1.18 fold enrichment (6-mer frequency, TF over GST control).
For GTAATA, the binding signal was 1.12 fold enrichment (6-mer frequency, TF over GST control).
To CTCCCC belongs 1.44 fold enrichment (6-mer frequency, TF over GST control); to GATTCC, 1.19 fold enrichment (6-mer frequency, TF over GST control); to CCTTCC, 2.45 fold enrichment (6-mer frequency, TF over GST control).
To TTCTTC belongs 1.92 fold enrichment (6-mer frequency, TF over GST control); to GAATAA, 1.01 fold enrichment (6-mer frequency, TF over GST control).
To CTACTA belongs 1.32 fold enrichment (6-mer frequency, TF over GST control).
With ACTCTG, the binding signal is 1.28 fold enrichment (6-mer frequency, TF over GST control).
To TTCACT belongs 1.22 fold enrichment (6-mer frequency, TF over GST control); to CCTGAC, 1.49 fold enrichment (6-mer frequency, TF over GST control).
As for TTCAAA, the figure is 1.23 fold enrichment (6-mer frequency, TF over GST control); as for CGCCTT, 1.45 fold enrichment (6-mer frequency, TF over GST control).
As for CCATTT, the figure is 1.25 fold enrichment (6-mer frequency, TF over GST control).
With ACCCTA, the binding signal is 1.19 fold enrichment (6-mer frequency, TF over GST control).
To CTTAAT belongs 1.37 fold enrichment (6-mer frequency, TF over GST control); to TACGCG, 1.12 fold enrichment (6-mer frequency, TF over GST control); to ACGTTT, 1.21 fold enrichment (6-mer frequency, TF over GST control).
Consider GGACCT, for which the binding signal was 1.42 fold enrichment (6-mer frequency, TF over GST control).
Take GCTTTG: the binding signal was 1.24 fold enrichment (6-mer frequency, TF over GST control).
For the sequence AACTTT, the binding signal was 1.38 fold enrichment (6-mer frequency, TF over GST control).
To ACTACT belongs 1.28 fold enrichment (6-mer frequency, TF over GST control).
Regarding GAAATA, the binding signal is 1.45 fold enrichment (6-mer frequency, TF over GST control).
To TAACTA belongs 1.36 fold enrichment (6-mer frequency, TF over GST control); to TATTAT, 1.3 fold enrichment (6-mer frequency, TF over GST control).
As for GAACCT, the figure is 1.09 fold enrichment (6-mer frequency, TF over GST control).
As for GCTCAC, the figure is 1.37 fold enrichment (6-mer frequency, TF over GST control).

(Values after PMC7862700, “An all-to-all approach to the identification of sequence-specific readers for epigenetic DNA modifications on cytosine”.)
